# Test results taken from PubChem BioAssay (NCI).
# About 83,000 compounds went through this panel and 20% of them were active in at least one assay; those are over-represented in the sample as a whole.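 48-hour exposure, single concentration, 96-well plates; percent growth endpoint where 0 means no net growth. Active: below 10.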 The source made the active and inactive calls.
# System: HOP-92 NSCLC
# Experiment: NCI-60 one-dose screen, 48 h (100 = growth as untreated, 0 = no growth, -100 = all killed)
# Settings: 10 µM unless noted
row,Compound,growth
1,C=C1CCC2C3(C)COC(c4ccc(F)cc4)OC3CCC2(C)C1CC(O)C1=CCOC1=O (stereo not drawn),45.9% (inactive)
2,NS(=O)(=O)c1ccc(N=Nc2c(O)n(CC(=O)Nc3ccccc3Cl)c3ccccc23)cc1,33.7% (inactive)
3,Cc1ccccc1[C@H]1C(C(=O)c2ccc(Cl)cc2)C2(N[C@@H]1c1ccccc1)C(=O)Nc1ccc(Cl)cc12 (stereo partly drawn),-44.4% (active)
4,CCCCCCCCc1ccc(S(=O)(=O)Nc2ccc(CC)cc2C(=O)O)cc1,71% (inactive)
5,CCC(C)(C)c1ccc(OCCCCN2CCN(c3ccncc3)CC2)cc1,3.82% (active)
6,COc1ccc(C(=O)/C=C/c2ccc(Oc3nc(Nc4ccc(F)cc4)nc(N(C)C)n3)c(OC)c2)cc1,57.4% (inactive)
7,S=c1c2ccccc2nc2n1CCc1c-2[nH]c2ccccc12,25.2% (inactive)
8,CCOC(=O)COc1c(OC)c(OC)cc2oc(-c3cccc(C(=O)Nc4ccc(Cl)cc4)c3)cc(=O)c12,52.6% (inactive)
